Test results taken from PubChem BioAssay (NCI).
Compounds without any hit were thinned out: in the full panel of roughly 83,000, 20% have a hit.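 Step 1: grow cells in 96-well plates. Step 2: add test compound at a single concentration. Step 3: incubate 48 h. Step 4: record percent growth.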 A number with no mark means an inactive call. Active and inactive are the calls of the source. How the source made its calls: active means growth percent below 10; inactive means the rest.

Columns and labels:
Experiment in all cases: NCI-60 one-dose screen, 48 h (100 = growth as untreated, 0 = no growth, -100 = all killed)
HCT-15 colon = details: 10 µM unless noted
HT29 colon = details: 10 µM unless noted
SNB-75 CNS = details: 10 µM unless noted
SNB-19 CNS = details: 10 µM unless noted
U251 CNS = details: 10 µM unless noted
PC-3 prostate = details: 10 µM unless noted
SK-MEL-5 melanoma = details: 10 µM unless noted
UACC-62 melanoma = details: 10 µM unless noted
SK-MEL-28 melanoma = details: 10 µM unless noted
SK-MEL-2 melanoma = details: 10 µM
EKVX NSCLC = details: 10 µM unless noted
SN12C renal = details: 10 µM unless noted
UO-31 renal = details: 10 µM unless noted
TK-10 renal = details: 10 µM unless noted
ACHN renal = details: 10 µM unless noted
CCRF-CEM leukemia = details: 10 µM unless noted
MOLT-4 leukemia = details: 10 µM unless noted
CAKI-1 renal = details: 10 µM unless noted
A498 renal = details: 10 µM unless noted
LOX IMVI melanoma = details: 10 µM unless noted

SMILES | growth (HCT-15 colon) | growth (HT29 colon) | growth (SNB-75 CNS) | growth (SNB-19 CNS) | growth (U251 CNS) | growth (PC-3 prostate) | growth (SK-MEL-5 melanoma) | growth (UACC-62 melanoma) | growth (SK-MEL-28 melanoma) | growth (SK-MEL-2 melanoma) | growth (EKVX NSCLC) | growth (SN12C renal) | growth (UO-31 renal) | growth (TK-10 renal) | growth (ACHN renal) | growth (CCRF-CEM leukemia) | growth (MOLT-4 leukemia) | growth (CAKI-1 renal) | growth (A498 renal) | growth (LOX IMVI melanoma)
Cc1cc(N(CCNc2ccnc3cc(Cl)ccc23)Cc2cccs2)nc(Cl)n1 | 1.01% (active) | -21.5% (active) | -84.5% (active) | 38.3% | -57.3% (active) | 21.1% | -31.2% (active) | 13.4% | -43.4% (active) | -58.2% (active) | 33.9% | -15.9% (active) | -79.4% (active) | -93% (active) | -88% (active) | -2.45% (active) | -38.2% (active) |  |  | 
Cc1ccccc1N1C(c2ccccc2)=NNC12C=CC(=O)C=C2Cl (configuration not stated) | 108% | 96.2% | 96.3% | 106% | 94.2% | 96.2% | 115% | 98.1% | 101% |  | 111% | 96.3% | 88.8% | 109% | 100% | 101% | 94.7% | 105% | 109% | 
CN(C)C1CCN(C(=O)c2ccc(NC(=O)Nc3ccc(-c4nc(N5CCOCC5)nc(N5CCOCC5)n4)cc3)cc2)CC1 | 74.1% [2.5 µM] | -2.55% [2.5 µM] (active) | -51.7% [2.5 µM] (active) | 1.85% [2.5 µM] (active) | -10.5% [2.5 µM] (active) | 3.75% [2.5 µM] (active) | -39.1% [2.5 µM] (active) | -58.9% [2.5 µM] (active) | -27.6% [2.5 µM] (active) |  | 40.3% [2.5 µM] | 3.23% [2.5 µM] (active) | 32.2% [2.5 µM] | -9.03% [2.5 µM] (active) | 55.6% [2.5 µM] | 9.68% [2.5 µM] (active) | -7.96% [2.5 µM] (active) |  | -54.1% [2.5 µM] (active) | 
COc1cc(OC)c(C(=O)/C=C/c2cc3c(cc2OCc2ccccc2)OC(C)(C)CC3)cc1CC=C(C)C | 39.7% | 57.9% | 39.2% | 80.7% | 29.7% | 25.2% | 50.4% | 38.7% |  | 82.3% | 61.1% | 47.6% | 51.4% | 81.7% | 68.2% |  | -0.0389% (active) |  | 98.9% | 
N[C@@H]1CCCN(c2c(/C=C3\SC(=O)NC3=O)cccc2-c2ccccc2)C1 | 63.9% | 55% | -14.1% (active) | 1.97% (active) | 13.9% | 47.5% | 55% | 62.2% | 73.8% |  | 62.6% | 65% | 31.9% | 78.6% |  | 55.3% | 31.1% |  | 75% | 
COc1ccc(C(=O)N2c3ccccc3Sc3ccccc32)c(F)c1 | 27.3% | 5.07% (active) | -11.3% (active) | 35.8% | 33.6% | 29.8% | 15.7% | 22.6% | 58.9% |  | 44% | 60.8% | 49.2% | 44.5% |  | 17% | 27.1% | 45.3% | 2.13% (active) | 
CC1(COc2ccc3c(c2)ncn3-c2ccc3cccc(N4CCC(N)CC4)c3n2)COC1 | 10.5% | 0% (active) | 14.4% | 7.04% (active) | -36.4% (active) | 30.2% | -13.8% (active) | 99.3% | 15.2% |  | 34.6% | 32.4% | -3.3% (active) | 32% |  | 2.15% (active) | -4.11% (active) | 22.9% | 85.1% | 
CNC(=O)c1cc(Oc2cccc3nc(Nc4ccc(Cl)c(F)c4)ccc23)ccn1 | 59.3% | 82.5% | -11.7% (active) | 30.3% | 53.3% | 66.1% | 44.8% | 52.3% | 48.8% |  | 71.1% | 63.2% | 81.6% | 54.1% | 38.5% | 91.3% | 69.2% | 87.9% | 83.8% | 
Cn1ccnc1C(=O)/C=C/c1ccc(CC(=O)Nc2ccc(Br)cc2)cc1 | 5.5% (active) | 0.238% (active) | 8.2% (active) | 11.4% | 5.83% (active) | 23% | 62.9% | 33% | 92.3% |  | 22.6% | 1.07% (active) | 22.7% | 49.5% |  | 11.9% | 2.44% (active) | 34.9% | 73.8% | 
S=C(NCc1ccc2c(c1)OCO2)N1CCN(c2ncnc3c2oc2ccccc23)CC1 | 37.1% | 28.9% | 37.6% | 49.1% | 41.3% | 27.3% | -46% (active) | 31% | 52.9% |  | 38.8% | 50.8% | 11.9% | -3% (active) | 19.6% | 22.5% | 5.79% (active) | 28% | 19.8% | 
O=C(Cn1ccc2ccccc21)Nc1ccc(-c2nc3ccccc3s2)cc1 | 110% | 115% | 93.8% | 98.6% | 97.6% | 98% | 98.6% | 95% | 114% |  | 107% | 101% | 92.4% | 104% | 111% | 97% | 94.5% | 100% | 99.1% | 
CC(=O)C1=C(C)NC(SCc2nnc(-c3ccc(C)cc3)o2)=NC1c1ccc(F)cc1 (configuration not stated) | 101% | 110% | 98.5% | 94.1% | 95.2% | 85.3% | 99% | 84.6% | -78.4% (active) |  | 107% | 93.1% | 83.6% | 85.6% | 92% | 88.1% | 94.1% |  | 109% | 
CN1C/C=C\CCOc2cccc(c2)-c2ccnc(n2)Nc2cccc(c2)C1 | -16.9% (active) | -16.8% (active) | -98.6% (active) |  | -52.9% (active) | -41.9% (active) | -95.1% (active) | -62.7% (active) |  |  | -14.7% (active) | -41.5% (active) | -79.3% (active) | -53.2% (active) | -37.9% (active) | 3.32% (active) | -20% (active) | -87.9% (active) | -77.8% (active) | -79.4% (active)
COC(=O)Nc1nc2ccc(C(=O)c3ccc(N(C)C4COC4)cc3)cc2[nH]1 | 12.4% | 0.909% (active) | 16.4% |  | 17.2% | 24.2% | 3.76% (active) | 34.3% | 56.9% |  | 26.9% | 30.9% | 45.3% | 66% | 39% | 15.9% | 10.5% | 31.2% | 10% | 20.4%
CN1CCN(c2nc(C3=C(c4c[nH]c5ccccc45)C(=O)NC3=O)c3ccccc3n2)CC1 | 85.3% | 11.6% | 79.4% |  | 69.4% | 108% | 45.6% | 6.81% (active) | 3.91% (active) |  | 82.6% | 92.3% | 64% | 47.3% | 70.2% | 100% | 74.7% | 54.9% | 75.1% | 80.4%
Nc1c(C(=O)c2ccccc2)sc2nc(-c3cccs3)ccc12 | 24.7% | 5.02% (active) | 32.4% |  | 17.6% | 23% | 17.5% | 11.8% | 72.6% | 44.2% | 60.8% | 44.9% | 48.7% | 56.7% | 54.3% | 19.1% | 28.1% | 38.5% |  | 44.8%
